Assay outcomes: PubChem, Broad Institute
Tgondii IFNg = T. gondii growth inhibition under IFN-gamma; Toxoplasma gondii growth in IFN-gamma-treated host cells; hits give low values; 69,000 compounds, 3.8% hits; activity change, negative = inhibition, % (no concentration beside the values); in the data active means activity change below about -70%, passing the limit was not always enough;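 further: host cells are HeLa cells infected with Toxoplasma gondii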
* hit, by the source's call; i = inactive. Only a selection was taken, and hits are over-represented in it overall.

SMILES	Tgondii IFNg
NC(=O)C1(N2CCCCC2)CCN(c2ncc(NC(=O)c3ccc(Cl)cc3)cc2C(=O)O)CC1	2
COC(C)c1cccc(-c2cc(N)ncn2)c1 (centres undefined)	5
CCN1C[C@H](COC)[C@@]2(CCN(C(=O)c3cc4ccccc4s3)C2)C1	0
COc1ccc(-c2nc(Nc3cccc(Cl)c3C)c3ccccc3n2)cc1	4
COc1cccc(-c2nc3c(s2)CN(S(=O)(=O)c2cc(C)ccc2C)CC3)c1	-102*
CCCC#Cc1ccc2c(c1)O[C@H](CN(C)Cc1ccccn1)[C@H](C)CN([C@@H](C)CO)S2(=O)=O	-94*
Cc1ccc(CN2CCN(Cc3cnc(C)[nH]3)CC2=O)cc1	1
c1cc(C2CCN(c3ncnc4c3CCNC4)CC2)ccn1	-11
Cc1ccc(NC(=O)C(=O)NCCc2csc(-c3cccc(F)c3)n2)cc1	53
Cc1cc(C)c(NC(=O)c2nnn(Cc3nc(-c4cccc(Cl)c4)oc3C)c2C)c(C)c1	56
Cc1ccc(CNC(=O)Cn2ncc3c(N4CCCC4)ncnc32)cc1	44
CCOC(=O)c1oc2ccc(CNC3CCCCC3)c(Cl)c2c1C	-9
COc1ccccc1N1CCN(C(=O)c2cc(C(C)(C)C)oc2C)CC1	-108*
CCOc1ccccc1C(=O)NCCc1csc(-c2cccc(F)c2)n1	-91*
COc1cccc(CC(=O)N2CCC3(CC2)Nc2cc(OC)ccc2-n2cccc23)c1	-34
O=C(Nc1ccc2c(c1)OCCO2)c1c(O)c2cccnc2n(-c2ccc(F)cc2)c1=O	-15
Nc1cnn(CC(=O)N2CCCCC2)c1	-40
O=C(NC1CCC(n2cnnc2)CC1)c1ccc(C2CCCO2)s1 (centres undefined)	36
CC(=O)NCC(=O)N1[C@@H]2CC[C@H]1c1ccc(Nc3ncc(C(F)(F)F)c(NC4CCC4)n3)cc12	-74*
COc1ccc(-c2cc(-c3cc(=O)[nH]c(-c4cccnc4)n3)no2)cc1	126
COC(=O)c1cc(C)nc(N2Cc3cnn(CCO)c3C2)n1	31
CC(C)C(=O)Nc1ncnc2nc[nH]c12	-52
COC(=O)c1cnc(Sc2ccc(Cl)cc2)nc1C(F)(F)F	-101*
CN1C(=O)c2cc(NC(=O)NCc3ccccc3)ccc2OC[C@H]2O[C@H](CC(=O)NCC3CCCCC3)CC[C@@H]21	-20
CCCn1ncc(C(=O)NCc2cn3nc(C)sc3n2)c1C	-8
SMILES	Tgondii IFNg
O=C(Nc1ccncc1)c1c(O)c2ccccc2n(-c2ccccc2)c1=O	23
O=C(c1nc2c(s1)CCCN2C(=O)c1ccccc1)N1CCCC1	-8
COc1ccc2c3c(n(C)c2c1)[C@@H](CO)N(C(C)=O)CC31CCN(C(=O)c2cnccn2)CC1	368
Cc1cc(=O)[nH]n(-c2ccccc2)c1=O	-49
Cc1oc(-c2ccccc2)nc1Cn1nnc(-c2nc(-c3ccc(OC(C)C)cc3)no2)c1C	-80*
C=CCOC(=O)N1CCC(Oc2ccc3ncccc3c2)(C(=O)O)CC1	-61
CCOc1ccc(S(=O)(=O)N2CCc3nc(-c4ccc(OC)cc4)sc3C2)cc1	42
C=CCn1c(SCc2ccccn2)nc2c([nH]c3ccccc32)c1=O	30
c1ccc(C(c2ccccc2)c2nc(CSc3nnnn3-c3ccccc3)no2)cc1	-21
CCN1C(=O)CCC2C1CCN2Cc1ccc2c(c1)OCO2 (centres undefined)	-64
Cc1cccc(-c2nnc(-c3nc(NCc4ccc(C)o4)c4ccccc4n3)o2)c1	-80*
Cc1ccc(SC(=O)c2csnn2)cc1	-102*
CCS(=O)(=O)N1CCC2(CCC2NC(=O)c2cnccn2)CC1 (centres undefined)	6
Cc1ccc(NC(=O)C2CCCCC2C(=O)O)cc1Cl (centres undefined)	-4
Cc1nn(Cc2nc(-c3ccc(NC(=O)c4ccccc4)cc3)oc2C)c(C)c1C	-93*
O=C(c1ccccc1)N1CCN(C(=O)c2ccccc2)CC1	-10
CCCCCCCCCCC[C@@H](C[C@@H]1OC(=O)[C@H]1CCCCCC)OC(=O)[C@H](CC(C)C)NC=O	-82*
O=C(O)C1C2C=CC(C2)C1C(=O)NCc1ccc(-c2cccs2)s1 (centres undefined)	8
Cc1ccc(C2c3[nH]c4ccccc4c3CCN2C(=O)Cc2cccs2)cc1 (centres undefined)	-125*
COc1cc(-c2coc3cc(OCc4ccccc4)c(OC)c(O)c3c2=O)cc(OCc2ccccc2)c1OC	-79*
Cc1[nH]cnc1-c1nccn1CCn1ccnc1	9
O=c1[nH]c2cc3c(cc2cc1CNc1cccc2c1CCCC2)OCCO3	7
CCN(CC)CCNC(=O)C1=C(C)C(=O)OC12CCN(S(=O)(=O)CC)CC2	23
CN(C)CCCn1c(SCC(=O)N2CCCC2)nnc1-c1ccncc1	15
COc1ccc(C2=Nc3cc(C(=O)NCCN4CCOCC4)ccc3CN2C(C)C)cc1	28
Cc1cccc(-c2cc3nc(C)cc(=O)n3[nH]2)c1	-21
O=C(CCc1ccc2[nH]ccc2c1)NCc1ccccn1	-17
OC1(c2cccnc2)CCN(c2ncc(-c3cccs3)c(-c3cccnc3)n2)CC1	70
